Experimental data taken from PubChem BioAssay (EPA / NIEHS).
Records with an inconclusive call do not appear. The source made the active and inactive calls. How the source made its calls: active means hit-call score of the fitted dose curve at least 0.9, where 1 is the maximum; inconclusive means response in the unintended direction; inactive means score below 0.9.

These compounds were tested on organic anion transporter (SLCO1B1), SLCO1B1 (gene 10599) (assay: CLD_SLCO1B1_48hr: CellzDirect (CLD) Gene Expression Assay for organic anion transporter (SLCO1B1) at 48 hours (AID 2283707)).
Experimental: CLD_48hr is a cell-based, multiplexed-readout assay that uses hepatocyte, a human liver primary cell, with measurements taken at 48 hours after chemical dosing in a 96-well plate.CLD_SLCO1B1_48hr is one of 16 assay component(s) measured or calculated from the CLD_48hr assay. It is designed to make measurements of mRNA induction, a form of inducible reporter, as detected with chemiluminescence signals by Quantitative Nuclease Protection Assay (qNPA) technology.Data from the assay component CLD_SLCO1B1_48hr was analyzed at the endpoint, CLD_SLCO1B1_48hr, in the positive analysis fitting direction relative to DMSO as the negative control and baseline of activity. Using a type of inducible reporter, gain-of-signal activity can be used to understand changes in the reporter gene as they relate to the gene SLCO1B1. Furthermore, this assay endpoint can be referred to as a primary readout. To generalize the intended target to other relatable targets, this assay endpoint is annotated to the transporter intended target family, where subfamily is organic anion transporter.
Human hepatocyte cultures were treated daily for two consecutive days with fresh dosing solutions containing appropriate concentrations of the 320 ToxCast chemicals (chemical identities were blinded to CellzDirect and other ToxCast collaborators), vehicle control (0.2% DMSO), and positive control inducers as summarized in Table 1. Due to the large number of treatment groups and chemicals examined, the ToxCast chemicals were divided into two groups (spanning two independent cultures of hepatocytes from separate donor preparations (Hu778: ToxCast plates 1 and 2; Hu776: ToxCast plates 3 and 4). Each preparation of human hepatocyte cultures was treated with respective vehicle control, medium only control, set of six positive controls/reference chemicals for the five hepatic receptor pathways, and a subset of eight of the ToxCast chemicals (indoxacarb, pyrithiobac-sodium, norflurazon, cyhalofop-butyl, methomyl, thiram, acetochlor, and propiconazole). These replicate data, coupled with internal replicates designed within the blinded ToxCast chemical library, provided additional data to evaluate interindividual differences between hepatocyte preparations and their potential impact on chemical profiles.Cell morphology and integrity were evaluated using phase-contrast microscopy as an indicator of hepatocyte cell health (Tyson & Green, 1987). Cultures for each treatment group (i.e., media, vehicle [0.2% DMSO], positive control inducers [multiple concentrations], and the ToxCast chemicals [multiple concentrations]) were observed and cell morphology was assessed relative to vehicle control cultures at each harvest time point (0, 6, 24, or 48 h). […] Images were evaluated at the conclusion of the study to assess changes in cell integrity and account for the effects of chemical exposure on uncharacteristic changes in concentration-dependent gene expression profiles. The results from these determinations of apparent cytotoxicity were annotated (yes/no) alongside the corresponding qNPA data for reference.At the conclusion of each treatment period, hepatocyte cultures (96-well) were washed with 1 volume of HBSS, lysed by addition of 25 ul ArrayPlate lysis buffer (HTG, Tucson, AZ), and 70 ul/well of Denaturation Oil, denatured by incubation at 95C for 10 min, and frozen at approximately -70C until analysis by nuclease protection assay (qNPA) (Roberts et al., 2007). For qNPA analysis, cell lysates were thawed at 50C for approximately 30 min, qNPA probes were added, and samples were incubated at 95C for 10 min to begin the detection process by denaturing the target RNA, dissociating the duplexes and secondary structure hybridization. At the conclusion of the hybridization period, S1 nuclease reagent was added to each sample to digest all nonprotected nucleotides at 50C for 60-90 min. […]
In the case of `CCOC(=O)NCCOc1ccc(Oc2ccccc2)cc1`, the outcome is reported as “inactive”. For `COC(=O)c1ccccc1S(=O)(=O)NC(=O)Nc1nc(OC(F)F)cc(OC(F)F)n1`, the outcome was “inactive”. With `CCOC(=O)[C@H](C)Oc1ccc(Oc2nc3ccc(Cl)cc3o2)cc1` the outcome was “inactive”. For `CC(C)(c1ccc(O)cc1)c1ccc(O)cc1`, the outcome was “inactive”. With `COC(=O)c1cccc(C)c1S(=O)(=O)NC(=O)Nc1nc(OCC(F)(F)F)nc(N(C)C)n1` the outcome was “inactive”. In the case of `CCC(C)OC(=O)N1CCCCC1CCO` (stereo not drawn), the outcome is reported as “inactive”. With `COc1c(Cl)ccc(Cl)c1C(=O)O` the outcome was “inactive”. `OB(O)O` was tested, and the outcome was “inactive”. With `COCCO` the outcome was “inactive”. In the case of `CCSC(=O)N(CC(C)C)CC(C)C`, the outcome is reported as “inactive”. `CCCN(CCC)C(=O)SCC` was tested, and the outcome was “inactive”. For `COC(=O)CSc1cc(N=c2sc(=O)n3n2CCCC3)c(F)cc1Cl`, the outcome was “inactive”. `CCCCOC(=O)C(C)Oc1ccc(Oc2ccc(C(F)(F)F)cn2)cc1` (stereo not drawn) was tested, and the outcome was “inactive”. With `CCCCC(CC)COC(=O)c1ccccc1C(=O)O` (stereo not drawn) the outcome was “inactive”. For `c1ccc(Nc2ccccc2)cc1`, the outcome was “inactive”. For `CCCOC(=O)c1ccc(C(=O)OCCC)nc1`, the outcome was “inactive”. `CCCCOC(=O)[C@@H](C)Oc1ccc(Oc2ccc(C(F)(F)F)cn2)cc1` was tested, and the outcome was “inactive”. `CCOC(=O)C(C)Oc1ccc(Oc2cnc3cc(Cl)ccc3n2)cc1` (stereo not drawn) was tested, and the outcome was “inactive”. In the case of `CCC(O)=C1C(=O)CC(C(=O)O)CC1=O` (stereo not drawn), the outcome is reported as “inactive”. `CCNc1nc(N)nc(Cl)n1` was tested, and the outcome was “inactive”. For `C#CCOC(=O)[C@@H](C)Oc1ccc(Oc2ncc(Cl)cc2F)cc1`, the outcome was “inactive”. With `CSC(=O)c1cccc2nnsc12` the outcome was “inactive”. In the case of `CCCOC(=O)NCCCN(C)C`, the outcome is reported as “inactive”.
